Test results as given in paper PMC5540273 (PLoS ONE, 2017).

Tests used:
Settings in all cases: concentration: 1 μM,replicates: in singlicate; n = 1
[1] = tested on: CSNK1G1
[2] = tested on: CSNK1G2
[3] = tested on: CSNK1G3
[4] = tested on: CSNK2A1
[5] = tested on: CSNK2A2
[6] = tested on: T1, CTK
T1 construct: gene MATK

[7] = tested on: DAPK1
[8] = tested on: DAPK2
[9] = tested on: DAPK3
[10] = tested on: T2, DCAMKL1
T2 construct: gene DCLK1
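Also: KINOMEscan kinase panel screen.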

Structure (SMILES)	%Inh [1]	%Inh [2]	%Inh [3]	%Inh [4]	%Inh [5]	%Inh [6]	%Inh [7]	%Inh [8]	%Inh [9]	%Inh [10]
C[C@@H]1CCN(C(=O)CC#N)C[C@@H]1N(C)c1ncnc2[nH]ccc12	15%	0%	0%	0%	0%	0%	10%	0%	4%	0%
Cc1cc(C(=O)Nc2ccc(Oc3ccc4nc(NC(=O)C5CC5)cn4n3)cc2)nn1-c1ccccc1	6%	0%	0%	0%	0%	0%	0%	0%	10%	12%
CCN(CC)CCOc1ccc(Nc2ncc3cc(-c4c(Cl)cccc4Cl)c(=O)n(C)c3n2)cc1 [SB-601273]	38%	0%	12%	6%	9%	27%	12%	0%	10%	24%
Cc1cc2cn[nH]c2cc1-c1cccc2c(N)c(C(N)=O)nnc12	12%	13%	12%	19%	5%	80%	9%	3%	32%	71%
COc1ccc(C[C@@H](CN)NC(=O)c2cc(Br)c(-c3ccnc4[nH]ccc34)s2)cc1.Cl.Cl [GSK1389063]	33%	79%	73%	57%	64%	2%	26%	13%	18%	64%
CCN(CC)CCCCNc1ncc2cc(-c3c(Cl)cccc3Cl)c(NC(=O)NC(C)(C)C)nc2n1	10%	0%	0%	1%	12%	15%	0%	0%	0%	11%
O=C(NCCNc1ccnc(NCc2ccc(F)cc2)n1)c1cc2ccccc2s1 [GSK1379944]	32%	98.8%	9%	0%	66%	0%	0%	0%	81%	1%
Cl.Cl.NC[C@H](CC1CCCCC1)NC(=O)c1cc(Br)c(-c2ccnc3[nH]ccc23)s1 [GSK1581427]	6%	26%	40%	55%	0%	0%	71%	12%	19%	16%
Cl.Cl.Nc1nc(-c2ccc3c(N)n[nH]c3c2)cc(N2CCCC(NC(=O)c3ccccc3)C2)n1 (stereo not drawn) [GSK2286775]	0%	0%	21%	0%	6%	6%	28%	0%	13%	15%
CC(C)Nc1cc(-c2ccc3c(N)n[nH]c3c2)nc(N)n1 [GSK2221681]	0%	2%	19%	13%	28%	0%	30%	42%	51%	7%
Cc1n[nH]c2ccc(-c3cc(OC[C@@H](N)Cc4ccccc4)cnc3-c3ccoc3)cc12.O=C(O)C(F)(F)F.O=C(O)C(F)(F)F [GSK507358]	71%	90.6%	91.7%	10%	8%	0%	0%	0%	13%	0%
NC(=O)c1cc(-c2ccccc2)cc2c(C3CCNCC3)c[nH]c12 [GSK301362]	3%	0%	19%	31%	20%	4%	23%	9%	40%	14%
CN(C)CC(O)COc1ccc(Nc2nccc(-c3cnn4nc(N5CCOCC5)ccc34)n2)cc1 (stereo not drawn) [GW767488]	16%	50%	10%	97.1%	98.7%	1%	59%	46%	68%	72%
O=C(NCCCN1CCOC1=O)c1cnc(NCc2cc(Cl)ccc2Cl)nc1NC1CCCC1	0%	3%	0%	16%	23%	0%	3%	7%	12%	28%
Cc1ccc2c(-c3ccncc3)c(-c3ccc(F)cc3)nn2c1.Cl [GW461484]	30%	27%	27%	0%	0%	0%	0%	7%	5%	0%
Cc1ccc(-n2nc(C(C)(C)C)cc2NC(=O)Nc2ccc(OCCN3CCOCC3)c3ccccc23)cc1 [GW839464]	1%	0%	19%	0%	4%	0%	4%	1%	20%	21%
CCn1c(-c2nonc2N)nc2c(C#CC(C)(C)O)nc(OCCN)cc21.Cl.Cl [GSK902056]	0%	0%	12%	0%	46%	0%	0%	0%	21%	0%
Nc1nc(Nc2ccccc2)cc(-c2ccc3c(N)n[nH]c3c2)n1 [GSK2225749]	2%	0%	13%	34%	24%	0%	34%	49%	62%	12%
Cl.Cl.NC[C@H](Cc1ccc(C(F)(F)F)cc1)NC(=O)c1cc(Br)c(-c2ccnc3[nH]ccc23)s1 [GSK1487252]	0%	8%	24%	0%	14%	0%	0%	0%	6%	17%
CNC(=O)c1ccccc1Sc1ccc2c(/C=C/c3ccccn3)n[nH]c2c1	0%	18%	0%	0%	0%	8%	0%	0%	0%	31%
C[C@H]1Oc2cc(cnc2N)-c2c(nn(C)c2C#N)CN(C)C(=O)c2ccc(F)cc21	0%	27%	10%	0%	0%	0%	0%	83%	16%	88%
Cl.Oc1cc(-c2nc(-c3ccccc3)[nH]c2-c2ccncc2)ccc1Cl [SB-386023]	0%	0%	16%	11%	30%	38%	0%	0%	0%	34%
CC(C)N1C(=O)Cc2cc(Nc3ncc(C(F)(F)F)c(NCc4cccc(S(C)(=O)=O)c4)n3)ccc21	0%	19%	0%	55%	82%	64%	22%	20%	20%	30%
CN(C)CCOc1ccc(-c2cc(-c3c[nH]nc3-c3ccccn3)ccn2)cc1 [GW835314]	14%	9%	65%	0%	3%	48%	13%	0%	0%	0%
C[C@@H](Oc1cc(-c2cnn(C3CCNCC3)c2)cnc1N)c1c(Cl)ccc(F)c1Cl	8%	0%	0%	18%	0%	13%	10%	1%	15%	88%
C=CC(=O)Nc1cc2c(Nc3ccc(F)c(Cl)c3)ncnc2cc1OCCCN1CCOCC1 [GW781483]	0%	1%	99.8%	27%	16%	4%	0%	0%	0%	15%
Cc1occc1-c1nc(N)c(OC[C@@H](N)Cc2c[nH]c3ccccc23)cc1-c1cc2c(C)n[nH]c2cn1 [GSK1660450]	79%	74%	83%	76%	48%	11%	64%	69%	59%	24%
